In the supplement of paper PMC3334620:
The full ranking holds about 33,000 sequences; the median of “E-score (-0.5 to 0.5)” is about -0.016, and the highest 2% start at about 0.31. The list comes from a sample in which the highest values are over-represented; it also holds similar and randomly drawn sequences.

What follows are sequences tested against Cst6 (UniProt P40535) (assay: PBM E-score (8-mer binding enrichment) (E-score (-0.5 to 0.5)); higher = stronger / more preferred TF binding). Details: protein concentration: 200 nM; construct: GST-DNA-binding domain.
Protocol: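 Universal 'all 10-mer' protein binding microarrays (Agilent AMADID 015681) probed with GST-tagged S. cerevisiae TFs (full-length or DBD) made by in vitro transcription/translation (PURExpress), about 100-200 nM. Bound TF was detected with fluorescent anti-GST. Each ungapped 8-mer (which stands for itself and its reverse complement) is scored by the PBM enrichment score (E-score), a modified Wilcoxon-Mann-Whitney statistic from -0.5 to +0.5, computed with the Universal PBM Analysis Suite. Scale: above 0.35 generally sequence-specific binding.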

UniProt P40535, sequence (P40535 whole entry, the tested form may be a part): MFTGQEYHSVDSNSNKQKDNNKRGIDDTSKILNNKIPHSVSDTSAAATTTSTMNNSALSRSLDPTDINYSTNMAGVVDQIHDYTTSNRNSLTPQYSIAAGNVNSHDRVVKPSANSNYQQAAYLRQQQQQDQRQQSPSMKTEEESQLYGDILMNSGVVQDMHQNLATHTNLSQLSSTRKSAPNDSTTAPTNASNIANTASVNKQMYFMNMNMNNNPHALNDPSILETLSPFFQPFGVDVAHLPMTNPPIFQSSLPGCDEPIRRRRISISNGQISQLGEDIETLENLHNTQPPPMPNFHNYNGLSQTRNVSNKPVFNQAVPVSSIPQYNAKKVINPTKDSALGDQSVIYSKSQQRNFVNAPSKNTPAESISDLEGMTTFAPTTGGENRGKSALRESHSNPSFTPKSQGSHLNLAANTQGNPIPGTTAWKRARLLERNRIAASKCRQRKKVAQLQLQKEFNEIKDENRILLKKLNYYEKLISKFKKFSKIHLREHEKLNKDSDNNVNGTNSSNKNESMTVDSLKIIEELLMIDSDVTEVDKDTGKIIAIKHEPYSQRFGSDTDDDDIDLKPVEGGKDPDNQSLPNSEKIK

Sequence | PBM E-score
TTCACAAA | 0.0753
GCGCGTTA | 0.0245
GCAGTGAC | 0.17
AGGCAAAT | 0.164
TGCACCAA | -0.0568
AGACGGCC | -0.214
GACGTCAA | 0.479
ACGTCGAA | 0.112
AGCTGCGA | -0.198
AAACCATG | -0.0483
AAGCAAAC | 0.0375
AAATTAAT | 0.248
AGAGAAAC | 0.0803
GTTTTAAA | 0.196
ATTTTACC | 0.264
GCTACGTA | 0.213
AGTCACTA | 0.209
CCAGACCG | -0.0843
AACTGCCT | 0.129
AGTGATAT | 0.0988
CCTAATGC | -0.0866
GCGTCAGC | 0.15
CGACATCC | -0.0566
AGGGGTTC | -0.327
AAGTGACT | 0.024
ACCATCGA | -0.0265

Sequence | PBM E-score
AAGACATA | 0.0804
ACACGTAC | -0.0236
AAGGGGCA | -0.178
CGGGCGAC | -0.319
CGACCTCA | 0.0422
GATGTCAA | 0.245
GCATTACA | 0.187
GACGTACC | 0.349
TGTCGTAA | 0.303
AAAAATTC | 0.186
TGATATAA | 0.323
CCTCCCTC | -0.162
GTTACATA | 0.228
AGGAGCCT | -0.209
CCAAGATC | -0.12
TCGGCACA | -0.0165
AGGTGACG | 0.452
CGGTCACC | 0.0497
ACCGTTCG | 0.0621
CGGTGACG | 0.476
AGGCCCAC | -0.378
CTTTAATA | 0.201
TACGAAAA | 0.233
GCTTCGAA | -0.0925
AGAACGGG | -0.0993
TGCTACAA | 0.0326

Sequence | PBM E-score
CGTCGCCA | -0.0999
AATTACGG | 0.183
CATGACCA | 0.0978
AGGGACAT | -0.181
CATGCATG | 0.0335
TAATGAGA | 0.0949
ATGTCAAT | 0.26
CTAATAAA | 0.169
AGCCGATA | -0.0664
ACGTGACG | 0.451
AGCCGGGC | -0.185
ATGAGACG | -0.0685
AGTTCCCG | -0.205
ACATAATA | 0.345
ATTGAAAC | 0.194
AACGCCGC | 0.361
GTTGGCTA | -0.0861
GCAGTAAC | -0.065
CTACGCAA | 0.119
ATGATAAA | 0.307
GACGTCAC | 0.495
CGGTATGC | -0.111
ATAAAAGG | 0.0584
CAGGCGAG | -0.261
AAAGCCCA | 6e-05
CCTTGCAA | -0.186

Sequence | PBM E-score
ATTAAAAA | 0.323
ATTACGTG | 0.46
GGGGAGAA | -0.161
ACGGCGGG | 0.108
AGCCAGTG | -0.171
ATGTAAAC | 0.269
TAACGTCA | 0.489
ACATCCAA | 0.131
CACGTCCC | -0.216
GCTTGATA | 0.162
AGTCGCAG | -0.192
ACAACCAT | 0.325
CATGCGGA | -0.0527
AAAATGAC | 0.327
CATGCGAA | 0.111
AACTGTGT | 0.0284
AACAAGAA | 0.237
CCGGCGTA | -0.134
CTGGTGTC | -0.119
CAACACTG | 0.0167
CCACCTAA | -0.0425
AGAACAAA | 0.34
CATCAAAG | 0.0154
CATTTATC | 0.151
CATCCGCG | 0.151
TGATGCAA | 0.418

Sequence | PBM E-score
GGGAGTCA | -0.153
GTAGCCGA | -0.191
AAAAGAGG | -0.121
CGGAAGCA | 0.151
CCGGCCAA | -0.232
CATGACCC | -0.0425
CGTCATGC | 0.472
AATAAATA | 0.39
ATCGTCAG | 0.131
GGTGATTA | 0.206
ATACGGCA | 0.394
AGCAAGCG | -0.11
AGCGTCAG | 0.177
CGTCAACG | 0.344
TCGTTACA | 0.0818
ACGCGCGC | 0.175
AAACGGCT | 0.105
ATTTTACG | 0.316
GACGATGA | 0.301
AAAGCGCC | 0.113
AGTATGAC | 0.354
AGTCTCCC | -0.308
ATATATTA | 0.336
TGACGAAA | 0.477
AAACAGGT | 0.0221
AATCATAC | 0.239

Sequence | PBM E-score
CACTAATA | 0.211
GTAGATGA | 0.181
ACGTAACT | 0.413
CCGCAGGA | -0.234
CTCATGAC | 0.335
ATTCTTAG | 0.0174
AACACCTC | -0.0672
CTTGCGTC | 0.249
ATACAGGC | -0.121
GGAGCATA | -0.00076
GCTCGGCA | -0.0691
GATTACGC | 0.329
GCCCACGC | -0.238
CATCATAG | 0.326
GACGCATC | 0.0635
AAGTCACT | 0.141
ATCGGCTA | -0.138
ACAAGGCG | 0.223
ATTACACG | 0.205
GAGTCACC | 0.0602
ACGTCAAT | 0.455
AAACTAGT | 0.062
ATGAAATA | 0.283
CCGGCGCC | 0.14
GTTGGACA | -0.0168
AGGATGAC | 0.208

Sequence | PBM E-score
ATACGTAA | 0.463
CTACGTAC | 0.00059
GCTGATGA | 0.278
AACAGAAC | 0.032
GGAGTTTA | 0.00491
CCGCCGGA | -0.149
ATATAACG | 0.267
ATCTGGAA | 0.184
ACTACGTC | 0.157
TCGCGCCA | -0.0121
ACGTAACC | 0.414
GATGACAA | 0.333
CGCGTCAG | 0.0126
TATAAATA | 0.294
GCATCGAA | -0.0745
ACTCATTC | 0.103
CCAGTTCG | -0.0928
GATGACCA | 0.101
CATGACCG | 0.0772
CTTATGAC | 0.368
AGAATGAC | 0.354
CCGTATGC | 0.0167
ACACACCT | 0.0393
ACTCAAGT | -0.053
CTCGCTAA | 0.0589
ACGGTGAG | -0.0622

Sequence | PBM E-score
ACTTTTCA | 0.133
AATTGTTG | 0.0795
ACAATGAG | -0.0976
CCGCCGTC | 0.206
ACGGATAC | 0.115
CGCCGCGA | 0.241
GGACGGAA | -0.119
GTATACCA | -0.051
ATCGCCTA | -0.115
CTCGTCAG | 0.127
GGTCACAA | -0.0375
GTAACCAC | -0.0805
AATCGTCA | 0.34
AATTGCGG | -0.0187
TCGAACCA | -0.0349
CTAGTGAC | 0.234
CCTCTCCC | -0.367
GGAAGTCA | -0.14
ACCGGGAG | -0.317
CTGAGAGC | -0.0922
CGTGGTGC | -0.177
ATTCCAAA | 0.118
AAGCCTGT | -0.0963
ATCGCTGG | -0.217
TCCACCAA | -0.117
ATAGCCAA | 0.0258

Sequence | PBM E-score
ATGCCGCA | 0.353
AAATAATC | 0.178
GCATTCGA | -0.00988
GACTCGCC | -0.223
CTAATCTA | -0.0326
ATGGCGTC | 0.311
TAAGAACA | 0.312
ACGTCACA | 0.484
CCTAATTA | -0.00674
AGTAATCA | 0.116
CGTCATGA | 0.461
AACGTAAT | 0.453
TTCACCAA | 0.124
ATGACCTG | 0.0198
ATATACAT | 0.16
GGTCACTA | 0.0296
ACACCAAA | 0.212
AACGTAAC | 0.329
CGACTAAC | -0.0525
GTAATATA | 0.354
ATGACGGG | 0.258
CACAGATG | 0.0492
AAAATCGA | 0.106
ACCGCAAC | 0.0509
CTCACGTA | -0.00865
CTATTCAA | 0.197

Sequence | PBM E-score
AATTATTC | 0.219
ACCATGAA | 0.0849
GTGTAAGA | 0.0158
CAAACGTC | 0.137
AGAGTCAT | -0.0245
CCTAGTAA | -0.194
GTTATAAA | 0.269
TTCCAAAA | 0.0844
ACGTATGG | 0.158
GGAAACCC | -0.147
ATCATCCC | 0.154
CGCCAGTA | -0.0657
CATTTGTC | 0.0906
AAATTAGT | 0.29
ACGGCATC | 0.375
AGGGCGGG | -0.0957
ATTGATGC | 0.262
ATCCATTG | 0.0328
TCGTCACA | 0.368
CTTAATAA | 0.155
CGCCCCAA | 0.0361
ACGTACGT | 0.311
AACTGAAG | 0.0725
GTGATGGA | 0.0419
CTCCCACC | -0.335
TCGACACA | 0.108

Sequence | PBM E-score
ATCACGTC | 0.286
AACGCAAG | 0.00296
GGGACGAA | -0.214
GCTTTAAC | 0.135
CAAACCTC | -0.272
CATGCGTA | 0.15
TGTCAACA | 0.184
ACACGTAG | 0.0917
CTCCGATA | -0.203
GTAATAAA | 0.352
GAAATTGA | 0.153
TTACATAA | 0.433
CGGCAACG | 0.0207
CACCTCGG | 0.02
AATTGCGA | -0.111
CACGTAAA | 0.181
CTGATTAA | 0.161
AGAGCCCA | -0.263
AACAAATT | 0.32
ACGGGACA | -0.177
CCCGCTCA | -0.0513
CTCATTAA | 0.0741
CGTAAACA | 0.262
ATAATTAA | 0.322
CTATATAA | 0.147
GTAATAGA | 0.0316

Sequence | PBM E-score
AGCTAAAG | -0.0194
AATTATCG | 0.316
ATCTTTAC | 0.162
ACGTCAAA | 0.389
CTGATATA | 0.179
TGCCTTAA | -0.0513
TCTTAAGA | 0.0388
GAAACCTA | -0.148
AGGGCCTA | -0.327
CTTACGTC | 0.421
TGACGGCA | 0.371
ATAAATAG | 0.135
CTTCCTCC | -0.235
GCGCGCGC | 0.345
AGCGGCGC | 0.107
ACTAGCCC | -0.0733
CACGAAAA | 0.247
AAGAGTGT | 0.0413
CACTTGGC | -0.08
AGGTAATG | 0.101
ACAGGGGA | -0.218
TCTACAGA | -0.0513
GTTTATTA | 0.164
TCATTAAA | 0.352
ATTATTAC | 0.339
AGCCCCAA | -0.281

Sequence | PBM E-score
CAGGCTAC | -0.249
ACCATCTA | -0.207
CAGCTCTC | -0.172
GTACATAA | 0.085
TATAATCA | 0.308
ATATGACA | 0.304
CGTGATGA | 0.297
AATCGGGT | 0.191
ATAAGAGA | 0.217
CCTGACGA | 0.182
GTTCGTCA | 0.269
CTCTACGC | -0.109
AGATTCAC | -0.122
ATCATTAA | 0.28
CGGAGATC | -0.205
AAGCCATG | -0.124
AAGCCGTA | 0.173
ATGACGTC | 0.497
ATTTAATA | 0.338
CAAAAAAA | 0.32
AAGCGTCA | 0.336
AAGCTTTC | 0.0818
AACAAGTT | 0.0438
AAATGACC | 0.102
CACGTATG | 0.204
AAAGCTTC | -0.172

Sequence | PBM E-score
GCGCCGTA | 0.384
ATAGTGAC | 0.392
GAAATTAA | 0.334
CGGCGTCA | 0.34
CAATTAGG | 0.0223
ATTATGTA | 0.355
ACACACAG | 0.107
GGTATTTA | 0.0257
ACAAAGAA | 0.247
CCATGGCG | 0.102
CTAACGTC | 0.356
GCGCCTAC | 0.136
CAGTCATC | -0.0341
